In all, about 290,000 compounds went through this assay and about 3,000 (1%) were called active. This is one part of a sample in which actives are shown more often than they occur. No stated cut-off is given here; in the data, active means inhibition mostly above about 36% (no sharp cut-off); inactive means mostly below about 34%.
assay: inhibition of NOD1-driven NF-kB reporter – cell-based, luminescence, uHTS, primary screen (AID 1578); settings: NOD1-driven NF-kB luciferase reporter cells, at 4 µM, active compounds read high;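 further: HEK-293T reporter cells stimulated with the NOD1 agonist gamma-tri-DAP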

Compound	inhibition
CCOc1ccc2nc(SCC(=O)Nc3ccc4c(c3)OCO4)sc2c1	67.3% (active)
CCC(C)NC(=O)Nc1ccc(Br)cc1 (stereo not drawn)	-16% (inactive)
Cc1ccc(NC(=O)N(Cc2nc3ccccc3c(=O)[nH]2)Cc2cccs2)cc1	-2.2% (inactive)
CCn1c(CNc2ccc(Cl)cc2)nnc1SCC#N	-48.7% (inactive)
COC(=O)c1ccc(N/N=C/c2cc([N+](=O)[O-])cc(OC)c2O)cc1	-49.6% (inactive)
CCOC(=O)c1c(CSc2ccc(C)cc2)n(C)c2cc(Br)c(O)c(CN(C)C)c12	-29.9% (inactive)
CC(=O)OC1CCC(OC(C)=O)c2c1n([O-])c(C)c(C)[n+]2=O (stereo not drawn)	79.5% (active)
CCOC(=O)NC(=O)/C(N=Nc1cc(C)cc(C)c1)=C(\C)O	-20.5% (inactive)
CC(c1ccco1)N(C(=O)C12CC3(C)CC(C)(CC(C)(C3)C1)C2)c1ccccn1 (stereo not drawn)	-2% (inactive)
S=c1sc2c(Cl)ncnc2n1-c1ccccc1	69.8% (active)
COc1ccc(-c2nc(CN3CCN(c4cc(C)nc(C)c4)CC3)c(C)o2)c2ccccc12	-23.4% (inactive)
COc1ccccc1NC(=S)NC(=O)/C=C/c1ccco1	-34.4% (inactive)
CC(C)CCNC(=S)Nc1ccc(Br)cc1	-18.8% (inactive)
C=CCSc1nc(C)c(CC=C)c(=O)[nH]1	-34.6% (inactive)
Cc1ccccc1OCc1nc2ccccc2c(=O)n1/N=C/c1ccco1	31.5% (inactive)
CC1CCCCC1NC(=O)CSc1nnc(-c2ccccc2)n1N (stereo not drawn)	11.7% (inactive)
O=C(O)CN1CCCCCC1=O	-31.2% (inactive)
Cc1ccc(C(=O)NC2CCc3ccccc3C2=O)cc1 (stereo not drawn)	-47.4% (inactive)
COc1ccccc1N1CCN(C(=O)c2sc3nc(C)nc(N4CCN(c5ccccn5)CC4)c3c2C)CC1	33.2% (inactive)
CN(C)C(=O)c1cc(C(=O)c2ccc(C(F)(F)F)cc2F)c[nH]1	21.8% (inactive)
CC(=O)c1nnn(-c2c(F)cccc2F)c1C	-11.8% (inactive)
Cc1sc2ncn(CC(=O)NCCCC(=O)N3CCCCC3)c(=O)c2c1C	12.4% (inactive)
Fc1ccccc1COc1ccc(Br)cc1CNCc1cccnc1	-5% (inactive)
Cc1cc(NC(=O)/C=C/C(=O)N(c2ccccc2C)C(C(=O)NC2CCCC2)c2ccc(F)cc2)no1 (stereo not drawn)	30.5% (inactive)

Compound	inhibition
CCN(CC)C(=O)CSc1nc(O)cc(=O)n1-c1ccccc1OC	-12.3% (inactive)
O=C(Nc1ccccc1)c1cc2ccccc2c(=O)s1	63.7% (active)
O=C1/C(=C\c2cccc(O)c2O)SC(=S)N1Cc1ccccc1	-20.4% (inactive)
O=Cc1s/c(=N\S(=O)(=O)c2ccccc2)n(CCCCl)c1Cl	17.3% (inactive)
COc1ccc(N2CCN(C(=O)NC(=O)c3ccc(Cl)cc3)CC2)cc1	-13.4% (inactive)
COc1ccc(S(=O)(=O)Nc2cccc(S(=O)(=O)N3CCCCCC3)c2)cc1	-27% (inactive)
CC(C)N1CC(C(=O)Nc2ccc(Cl)c([N+](=O)[O-])c2)CC1=O (stereo not drawn)	-8.3% (inactive)
Cc1ccc(O)c(C(=O)c2cc(C#N)c(=O)n(C(C)c3ccccc3)c2)c1 (stereo not drawn)	-4.6% (inactive)
Cn1nc(C(=O)NC2CCCN(Cc3ccccc3F)C2)c2ccccc2c1=O (stereo not drawn)	-20.9% (inactive)
COc1ccc(CC(=O)NC2CCN(Cc3nnnn3C(C)(C)C)CC2)cc1OC	-12.7% (inactive)
COC(=O)c1nn(-c2ccc3c(c2)OCO3)cc1O	-11.8% (inactive)
CC(=O)Nc1cccc(C(=O)/C=C/c2ccc(F)cc2)c1	-34.5% (inactive)
COC(=O)CNC(=O)C(NC(=O)c1ccc(Cl)cc1)C(C)C (stereo not drawn)	1.3% (inactive)
CN(Cc1ccc(Cl)s1)C(=O)CCl	99.8% (active)
CCOC(=O)C1CCCN(C(=O)CCn2nnnc2CN2CCOCC2)C1 (stereo not drawn)	-14.8% (inactive)
COc1ccc(NC(=S)c2ccncc2)cc1	-9.9% (inactive)
CC(C)N(Cc1ccccc1)C(=S)Nc1ccccc1F	-3.5% (inactive)
Cc1sc(NC(=O)CCl)c(C(=O)c2ccccc2)c1C	60.9% (active)
Cc1ccccc1S(=O)(=O)Cc1ccc(C(=O)N2CCN(c3ccccc3F)CC2)o1	21.3% (inactive)
O=C(Nc1cnc2ccccc2c1)c1ccncc1	-21.5% (inactive)
COc1ccc2nc(SCC(=O)Nc3nccs3)[nH]c2c1	-39.1% (inactive)
CC(=O)n1cc(Nc2ccc([N+](=O)[O-])cc2)c2ccccc21	-18% (inactive)
O=c1c2ccccc2nc2n1CCS2	-2.5% (inactive)
Cc1ccc(CN2C3=NCCCN3c3ccccc32)cc1	-29.5% (inactive)
